Reference: PubChem BioAssay AID1159580 (chemical genetic matrix, 2015)
The whole screen tested about 5,500 compounds, of which about 2,000 (36%) were called active. Not shown: some 18% with an inconclusive outcome. Cut-off read from the data, not from the text of the source: active = normalized growth mostly below about 0.91 (no sharp cut-off); inconclusive = no clear call, values can overlap the other calls; inactive = mostly above about 0.92. The list shows a part of the results.

Experiment: chemical genetic growth profiling, strain panel (AID 1159580);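 note: tested at 20 µM; growth read once vehicle control cultures reached saturation at 30 °C; 1 = growth at the plate median or of vehicle wells; lower values mean less growth of the strain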
Details: growth OD

Measured: normalized growth

CC1C(=O)OC2C1CCC1(C)C=CC(=O)C3(C)OC213 (stereo unspecified)
inactive: S. cerevisiae deletion strains, locus YAL013W, strain DEP1, stronger effect = lower value 0.968 | S. cerevisiae deletion strains, locus YBR021W, strain FUR4, stronger effect = lower value 1.01 | S. cerevisiae deletion strains, locus YBR229C, strain ROT2, stronger effect = lower value 1.01 | S. cerevisiae deletion strains, locus YCL029C, strain bik1, stronger effect = lower value 1.01 | S. cerevisiae deletion strains, locus YDL035C, strain GPR1, stronger effect = lower value 1.02 | S. cerevisiae deletion strains, locus YDL074C, strain BRE1, stronger effect = lower value 0.974 | S. cerevisiae deletion strains, locus YDL101C, strain DUN1, stronger effect = lower value 1 | S. cerevisiae deletion strains, locus YDL134C, strain PPH21, stronger effect = lower value 0.999 | S. cerevisiae deletion strains, locus YDL185W, strain tfp1, stronger effect = lower value 1.01 | S. cerevisiae deletion strains, locus YDL192W, strain arf1, stronger effect = lower value 0.999 | S. cerevisiae deletion strains, locus YDR101C, strain arx1, stronger effect = lower value 0.989 | S. cerevisiae deletion strains, locus YDR150W, strain NUM1, stronger effect = lower value 1 | S. cerevisiae deletion strains, locus YDR162C, strain NBP2, stronger effect = lower value 0.985 | S. cerevisiae deletion strains, locus YDR318W, strain mcm21, stronger effect = lower value 1.01 | S. cerevisiae deletion strains, locus YDR388W, stronger effect = lower value 1 | S. cerevisiae deletion strains, locus YDR502C, strain sam2, stronger effect = lower value 0.985 | S. cerevisiae deletion strains, locus YEL061C, strain CIN8, stronger effect = lower value 1.02 | S. cerevisiae deletion strains, locus YER110C, stronger effect = lower value 1.01 | S. cerevisiae deletion strains, locus YER155C, strain BEM2, stronger effect = lower value 1 | S. cerevisiae deletion strains, locus YER167W, strain BCK2, stronger effect = lower value 1.02 | S. cerevisiae deletion strains, locus YGL078C, strain dbp3, stronger effect = lower value 1 | S. cerevisiae deletion strains, locus YGL086W, strain mad1, stronger effect = lower value 1.01 | S. cerevisiae deletion strains, locus YGL248W, strain PDE1, stronger effect = lower value 1.01 | S. cerevisiae deletion strains, locus YGR078C, strain PAC10, stronger effect = lower value 0.989 | S. cerevisiae deletion strains, locus YGR135W, strain pre9, stronger effect = lower value 0.976 | S. cerevisiae deletion strains, locus YGR229C, strain SMI1, stronger effect = lower value 0.999 | S. cerevisiae deletion strains, locus YGR252W, strain gcn5, stronger effect = lower value 1.01 | S. cerevisiae deletion strains, locus YHR030C, strain SLT2, stronger effect = lower value 1.01 | S. cerevisiae deletion strains, locus YHR079C, strain IRE1 (second series), stronger effect = lower value 1.02 | S. cerevisiae deletion strains, locus YHR094C, strain hxt1, stronger effect = lower value 0.999 | S. cerevisiae deletion strains, locus YHR129C, strain ARP1, stronger effect = lower value 1.02 | S. cerevisiae deletion strains, locus YHR200W, strain rpn10, stronger effect = lower value 1 | S. cerevisiae deletion strains, locus YIL066C, strain RNR3, stronger effect = lower value 0.999 | S. cerevisiae deletion strains, locus YIL073C, strain SPO22, stronger effect = lower value 1.09 | S. cerevisiae deletion strains, locus YIL125W, strain kgd1, stronger effect = lower value 1.01 | S. cerevisiae deletion strains, locus YIR030C, strain dcg1, stronger effect = lower value 1 | S. cerevisiae deletion strains, locus YJL095W, strain BCK1, stronger effect = lower value 0.988 | S. cerevisiae deletion strains, locus YJL134W, strain LCB3, stronger effect = lower value 1.01 | S. cerevisiae deletion strains, locus YJL168C, strain set2, stronger effect = lower value 1.01 | S. cerevisiae deletion strains, locus YJL187C, strain SWE1 (second series), stronger effect = lower value 1.01 | S. cerevisiae deletion strains, locus YJR043C, strain POL32, stronger effect = lower value 1.06 | S. cerevisiae deletion strains, locus YJR075W, strain HOC1, stronger effect = lower value 1 | S. cerevisiae deletion strains, locus YKL009W, strain mrt4, stronger effect = lower value 1.02 | S. cerevisiae deletion strains, locus YKL068W, stronger effect = lower value 1 | S. cerevisiae deletion strains, locus YKL085W, strain MDH1 (second series), stronger effect = lower value 1.04 | S. cerevisiae deletion strains, locus YKL085W, strain MDH1, stronger effect = lower value 1.04 | S. cerevisiae deletion strains, locus YKL190W, strain CNB1, stronger effect = lower value 1.01 | S. cerevisiae deletion strains, locus YKR001C, strain vps1, stronger effect = lower value 1 | S. cerevisiae deletion strains, locus YLR039C, strain RIC1, stronger effect = lower value 1.01 | S. cerevisiae deletion strains, locus YLR058C, strain SHM2, stronger effect = lower value 1.01 | S. cerevisiae deletion strains, locus YLR102C, strain apc9, stronger effect = lower value 1.01 | S. cerevisiae deletion strains, locus YLR262C, strain YPT6, stronger effect = lower value 0.996 | S. cerevisiae deletion strains, locus YLR268W, strain sec22, stronger effect = lower value 0.959 | S. cerevisiae deletion strains, locus YLR330W, strain CHS5, stronger effect = lower value 1.01 | S. cerevisiae deletion strains, locus YLR342W, strain FKS1 (second series), stronger effect = lower value 1.06 | S. cerevisiae deletion strains, locus YLR371W, strain rom2, stronger effect = lower value 1.01 | S. cerevisiae deletion strains, locus YLR418C, strain cdc73, stronger effect = lower value 0.963 | S. cerevisiae deletion strains, locus YML016C, strain PPZ1, stronger effect = lower value 1 | S. cerevisiae deletion strains, locus YML032C, strain rad52, stronger effect = lower value 1.01 | S. cerevisiae deletion strains, locus YML124C, strain tub3, stronger effect = lower value 1 | S. cerevisiae deletion strains, locus YMR078C, strain ctf18, stronger effect = lower value 1 | S. cerevisiae deletion strains, locus YMR223W, strain ubp8, stronger effect = lower value 1.01 | S. cerevisiae deletion strains, locus YMR263W, strain SAP30, stronger effect = lower value 0.982 | S. cerevisiae deletion strains, locus YMR307W, strain GAS1, stronger effect = lower value 1.02 | S. cerevisiae deletion strains, locus YNL067W, strain RPL9B, stronger effect = lower value 0.97 | S. cerevisiae deletion strains, locus YNL128W, strain TEP1, stronger effect = lower value 1 | S. cerevisiae deletion strains, locus YNL153C, strain GIM3, stronger effect = lower value 0.989 | S. cerevisiae deletion strains, locus YNL233W, strain BNI4, stronger effect = lower value 1.01 | S. cerevisiae deletion strains, locus YNL250W, strain rad50, stronger effect = lower value 0.999 | S. cerevisiae deletion strains, locus YNL271C, strain bni1, stronger effect = lower value 1.01 | S. cerevisiae deletion strains, locus YNL298W, strain CLA4, stronger effect = lower value 0.99 | S. cerevisiae deletion strains, locus YNL307C, strain MCK1, stronger effect = lower value 1.02 | S. cerevisiae deletion strains, locus YNL322C, strain KRE1, stronger effect = lower value 1 | S. cerevisiae deletion strains, locus YNR052C, strain pop2, stronger effect = lower value 1.02 | S. cerevisiae deletion strains, locus YOL006C, strain TOP1, stronger effect = lower value 0.926 | S. cerevisiae deletion strains, locus YOL012C, strain htz1 1.83 | S. cerevisiae deletion strains, locus YOL147C, strain pex11, stronger effect = lower value 1.01 | S. cerevisiae deletion strains, locus YOR061W, strain CKA2, stronger effect = lower value 1.01 | S. cerevisiae deletion strains, locus YOR069W, strain VPS5, stronger effect = lower value 1.01 | S. cerevisiae deletion strains, locus YOR136W, strain idh2, stronger effect = lower value 1.01 | S. cerevisiae deletion strains, locus YOR144C, strain elg1, stronger effect = lower value 0.997 | S. cerevisiae deletion strains, locus YOR184W, strain ser1, stronger effect = lower value 1.01 | S. cerevisiae deletion strains, locus YOR316C, strain cot1, stronger effect = lower value 1.01 | S. cerevisiae deletion strains, locus YPL055C, strain LGE1, stronger effect = lower value 0.974 | S. cerevisiae deletion strains, locus YPL241C, strain CIN2, stronger effect = lower value 1.01 | S. cerevisiae deletion strains, locus YPR119W, strain clb2, stronger effect = lower value 0.996 | S. cerevisiae deletion strains, locus YPR141C, strain kar3, stronger effect = lower value 0.998 | S. cerevisiae deletion strains, locus YPR163C, strain tif3, stronger effect = lower value 1.01 | S. cerevisiae deletion strains, locus YPR167C, strain met16, stronger effect = lower value 1 | S. cerevisiae deletion strains, strain wtn01, stronger effect = lower value 0.996 | S. cerevisiae strains, strain wild type, stronger effect = lower value 1.01
